Common to all, as to assay: DAPPL (digital affinity profiling via proximity ligation, sequencing); 10 mM Tris-HCl pH 7.5, 50 mM NaCl, 1 mM DTT, 4% glycerol, room temperature, 30 min; GST-TFs on glutathione beads, 16-mer random dsDNA library, 0.1% formaldehyde crosslink after washing; high values mean tight binding
The target in one test is T1, FEV (Homo sapiens, UniProt Q99581 1-238).
T1 sequence: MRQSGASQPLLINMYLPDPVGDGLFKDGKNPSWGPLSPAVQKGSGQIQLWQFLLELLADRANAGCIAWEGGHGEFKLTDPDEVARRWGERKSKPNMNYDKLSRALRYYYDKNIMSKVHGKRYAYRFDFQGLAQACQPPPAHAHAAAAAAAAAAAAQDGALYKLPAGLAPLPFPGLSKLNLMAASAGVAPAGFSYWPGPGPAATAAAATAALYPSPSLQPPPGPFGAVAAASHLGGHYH
The following applies: protein: recombinant; tags: N-terminal GST; dsDNA, one strand shown. Put shortly:
(§1)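 Yeast served to express human transcription factors as GST fusions, which were then captured on glutathione beads and labelled with DNA barcodes. Pooled with a tag-only sample, they were incubated with 200 nmole of a 16-mer random double-stranded DNA library for 30 min at room temperature in Tris/NaCl/DTT/glycerol buffer, washed, crosslinked with 0.1% formaldehyde, ligated by proximity, amplified by PCR and sequenced. Dividing each hexamer's read frequency for a factor by its frequency for the tag-only sample gives the binding signal.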

A further test deals with ETV5 (Homo sapiens, UniProt P41161 1-510). Particulars: protein: recombinant; tags: N-terminal GST; dsDNA, one strand shown. Put shortly: as §1
For the next test, the target named is HSF1 (Homo sapiens, UniProt Q00613 1-529). The following applies: protein: recombinant; tags: N-terminal GST; chain copies: 3; dsDNA, one strand shown. Put shortly:
as §1

The target of a further test is T2, SPIC (Homo sapiens, UniProt Q8N5J4 1-248).
T2 sequence: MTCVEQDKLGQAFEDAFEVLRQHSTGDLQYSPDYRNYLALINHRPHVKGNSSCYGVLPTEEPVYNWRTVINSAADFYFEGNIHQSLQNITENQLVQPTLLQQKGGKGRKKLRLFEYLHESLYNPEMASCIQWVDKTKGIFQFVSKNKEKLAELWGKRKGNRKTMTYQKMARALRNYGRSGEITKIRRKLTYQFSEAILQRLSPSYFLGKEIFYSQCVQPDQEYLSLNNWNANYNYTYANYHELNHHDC
The following applies: protein: recombinant; tags: N-terminal GST; dsDNA, one strand shown. Put shortly:
as §1

A further test deals with ELF4 (Homo sapiens, UniProt Q99607 1-663). Particulars: protein: recombinant; tags: N-terminal GST; dsDNA, one strand shown. Put shortly: as §1
The target in the next test is T3, ELK4 (Homo sapiens, UniProt P28324-2 1-405).
T3 sequence: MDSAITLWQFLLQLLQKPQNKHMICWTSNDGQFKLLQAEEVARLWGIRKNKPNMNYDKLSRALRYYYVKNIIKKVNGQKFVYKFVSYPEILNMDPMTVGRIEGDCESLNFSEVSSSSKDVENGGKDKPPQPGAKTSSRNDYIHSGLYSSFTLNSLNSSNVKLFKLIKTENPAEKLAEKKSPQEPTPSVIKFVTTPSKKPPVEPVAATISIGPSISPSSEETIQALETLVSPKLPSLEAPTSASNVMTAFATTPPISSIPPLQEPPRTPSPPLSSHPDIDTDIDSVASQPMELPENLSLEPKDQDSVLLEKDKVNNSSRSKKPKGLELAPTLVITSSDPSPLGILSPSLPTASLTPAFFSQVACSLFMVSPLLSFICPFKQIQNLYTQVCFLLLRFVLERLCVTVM
Particulars: protein: recombinant; tags: N-terminal GST; dsDNA, one strand shown. The gist of the method:
as §1

The target of a further test is T4, ETV2 (Homo sapiens, UniProt O00321 1-342).
T4 sequence: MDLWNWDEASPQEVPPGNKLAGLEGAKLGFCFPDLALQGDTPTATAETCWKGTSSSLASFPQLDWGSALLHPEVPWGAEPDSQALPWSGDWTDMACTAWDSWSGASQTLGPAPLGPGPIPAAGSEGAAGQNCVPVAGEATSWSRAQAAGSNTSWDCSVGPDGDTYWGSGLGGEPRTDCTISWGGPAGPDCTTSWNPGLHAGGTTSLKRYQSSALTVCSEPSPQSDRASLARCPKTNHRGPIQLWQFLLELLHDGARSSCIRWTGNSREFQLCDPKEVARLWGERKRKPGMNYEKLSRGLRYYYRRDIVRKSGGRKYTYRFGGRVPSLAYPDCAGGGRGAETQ
Particulars: protein: recombinant; tags: N-terminal GST; dsDNA, one strand shown. The gist of the method:
as §1

Another test has as its target T5, ELF3 (Homo sapiens, UniProt P78545 1-371).
T5 sequence: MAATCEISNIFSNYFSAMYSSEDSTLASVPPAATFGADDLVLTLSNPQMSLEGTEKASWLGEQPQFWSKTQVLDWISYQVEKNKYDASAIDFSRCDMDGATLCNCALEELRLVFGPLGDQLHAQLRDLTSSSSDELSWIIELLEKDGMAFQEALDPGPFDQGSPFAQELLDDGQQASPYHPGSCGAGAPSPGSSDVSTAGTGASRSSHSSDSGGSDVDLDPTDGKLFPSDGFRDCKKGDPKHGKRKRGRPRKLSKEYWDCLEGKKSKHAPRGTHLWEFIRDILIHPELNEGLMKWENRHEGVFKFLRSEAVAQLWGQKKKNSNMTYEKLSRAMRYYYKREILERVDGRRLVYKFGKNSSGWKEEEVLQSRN
Particulars: protein: recombinant; tags: N-terminal GST; dsDNA, one strand shown. The gist of the method: as §1

The target in another test is CRX (Homo sapiens, UniProt O43186 1-299). Particulars: protein: recombinant; tags: N-terminal GST; dsDNA, one strand shown. Put shortly:
as §1

Another test deals with ETV1 (Homo sapiens, UniProt P50549 1-477). Particulars: protein: recombinant; tags: N-terminal GST; dsDNA, one strand shown. Put shortly: as §1
Sequence of ETV1 (P50549 whole entry): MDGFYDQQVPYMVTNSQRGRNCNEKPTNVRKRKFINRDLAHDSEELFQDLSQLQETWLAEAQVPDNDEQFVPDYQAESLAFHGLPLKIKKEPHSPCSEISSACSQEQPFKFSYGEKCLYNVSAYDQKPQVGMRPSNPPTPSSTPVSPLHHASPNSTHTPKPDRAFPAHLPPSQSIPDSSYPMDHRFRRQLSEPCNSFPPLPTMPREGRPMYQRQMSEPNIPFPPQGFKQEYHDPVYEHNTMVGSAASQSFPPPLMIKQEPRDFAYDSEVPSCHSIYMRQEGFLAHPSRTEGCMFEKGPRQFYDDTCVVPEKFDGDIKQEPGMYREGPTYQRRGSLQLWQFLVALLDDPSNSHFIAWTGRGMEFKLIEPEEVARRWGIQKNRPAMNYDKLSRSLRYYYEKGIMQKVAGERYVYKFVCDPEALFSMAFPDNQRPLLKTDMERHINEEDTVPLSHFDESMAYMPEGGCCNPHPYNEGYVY

Sequence of HSF1 (Q00613 whole entry): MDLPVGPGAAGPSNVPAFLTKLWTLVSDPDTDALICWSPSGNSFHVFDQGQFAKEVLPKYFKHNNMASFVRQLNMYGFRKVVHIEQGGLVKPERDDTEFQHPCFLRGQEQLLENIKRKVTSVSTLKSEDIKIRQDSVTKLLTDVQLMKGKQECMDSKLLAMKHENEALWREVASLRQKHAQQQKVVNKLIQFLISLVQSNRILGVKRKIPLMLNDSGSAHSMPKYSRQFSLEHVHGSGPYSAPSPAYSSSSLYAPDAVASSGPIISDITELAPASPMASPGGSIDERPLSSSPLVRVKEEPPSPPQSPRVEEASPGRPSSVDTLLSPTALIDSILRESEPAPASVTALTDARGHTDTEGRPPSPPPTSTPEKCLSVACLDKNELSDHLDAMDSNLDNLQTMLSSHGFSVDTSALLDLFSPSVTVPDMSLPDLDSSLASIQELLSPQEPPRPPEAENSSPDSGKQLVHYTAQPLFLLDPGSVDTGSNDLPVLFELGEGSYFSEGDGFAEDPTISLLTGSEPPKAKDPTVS
Sequence of ELF4 (Q99607 whole entry): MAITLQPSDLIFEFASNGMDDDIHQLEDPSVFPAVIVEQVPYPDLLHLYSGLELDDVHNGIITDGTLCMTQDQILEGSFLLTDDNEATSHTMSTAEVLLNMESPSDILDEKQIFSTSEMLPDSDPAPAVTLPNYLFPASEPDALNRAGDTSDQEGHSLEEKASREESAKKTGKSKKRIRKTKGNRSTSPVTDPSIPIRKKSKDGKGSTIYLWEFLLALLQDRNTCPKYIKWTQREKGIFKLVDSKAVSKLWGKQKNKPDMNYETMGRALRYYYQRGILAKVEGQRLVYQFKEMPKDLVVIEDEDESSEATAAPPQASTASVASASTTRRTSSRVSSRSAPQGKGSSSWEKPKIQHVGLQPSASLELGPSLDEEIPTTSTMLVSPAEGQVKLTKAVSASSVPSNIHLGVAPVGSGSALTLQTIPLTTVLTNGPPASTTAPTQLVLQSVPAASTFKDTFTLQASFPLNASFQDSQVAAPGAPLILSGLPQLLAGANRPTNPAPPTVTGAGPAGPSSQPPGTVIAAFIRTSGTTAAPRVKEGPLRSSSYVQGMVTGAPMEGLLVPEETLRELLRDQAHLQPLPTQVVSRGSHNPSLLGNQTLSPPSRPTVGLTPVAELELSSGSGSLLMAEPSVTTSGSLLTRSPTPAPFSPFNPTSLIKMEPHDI
Sequence of CRX (O43186 whole entry): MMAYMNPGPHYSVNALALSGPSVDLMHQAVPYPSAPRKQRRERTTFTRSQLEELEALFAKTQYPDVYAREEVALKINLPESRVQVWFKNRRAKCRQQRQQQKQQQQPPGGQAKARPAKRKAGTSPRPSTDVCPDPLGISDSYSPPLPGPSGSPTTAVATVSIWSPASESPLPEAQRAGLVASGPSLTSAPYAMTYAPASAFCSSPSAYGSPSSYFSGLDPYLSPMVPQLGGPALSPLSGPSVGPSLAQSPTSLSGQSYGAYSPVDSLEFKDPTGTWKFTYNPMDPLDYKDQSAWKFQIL
Sequence of ETV5 (P41161 whole entry): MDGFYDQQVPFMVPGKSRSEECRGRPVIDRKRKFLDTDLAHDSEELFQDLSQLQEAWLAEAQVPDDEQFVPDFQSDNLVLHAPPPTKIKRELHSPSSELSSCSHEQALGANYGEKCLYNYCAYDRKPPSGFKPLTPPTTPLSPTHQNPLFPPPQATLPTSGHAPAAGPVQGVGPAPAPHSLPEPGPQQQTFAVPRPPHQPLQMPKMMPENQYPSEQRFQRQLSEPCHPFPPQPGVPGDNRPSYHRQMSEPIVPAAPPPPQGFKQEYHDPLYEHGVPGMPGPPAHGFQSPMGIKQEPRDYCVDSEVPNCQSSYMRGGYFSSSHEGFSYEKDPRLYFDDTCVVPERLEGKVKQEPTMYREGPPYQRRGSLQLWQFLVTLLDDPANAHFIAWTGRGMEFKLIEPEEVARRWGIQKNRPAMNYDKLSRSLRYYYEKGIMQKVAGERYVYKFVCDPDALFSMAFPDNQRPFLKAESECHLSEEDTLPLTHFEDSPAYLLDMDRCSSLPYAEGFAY

Take TCATTC: the binding signal in the test with FEV is 1.19 fold enrichment (6-mer frequency, TF over GST control); in the test with ETV5 it was 1.19 fold enrichment (6-mer frequency, TF over GST control); with HSF1, 1.5 fold enrichment (6-mer frequency, TF over GST control); with SPIC, 1.13 fold enrichment (6-mer frequency, TF over GST control); in the test with ELF4, 1.26 fold enrichment (6-mer frequency, TF over GST control); with ELK4, 1.34 fold enrichment (6-mer frequency, TF over GST control). Also, the binding signal is 1.27 fold enrichment (6-mer frequency, TF over GST control) in the test with ETV2; 1.2 fold enrichment (6-mer frequency, TF over GST control) with ELF3; 1.22 fold enrichment (6-mer frequency, TF over GST control) with CRX; 1.2 fold enrichment (6-mer frequency, TF over GST control) with ETV1.
On to CTATAC, for which the binding signal was 1.3 fold enrichment (6-mer frequency, TF over GST control) with FEV; 1.22 fold enrichment (6-mer frequency, TF over GST control) with ETV5; 1.14 fold enrichment (6-mer frequency, TF over GST control) with HSF1; 1.21 fold enrichment (6-mer frequency, TF over GST control) in the test with SPIC; 1.29 fold enrichment (6-mer frequency, TF over GST control) with ELF4; 1.07 fold enrichment (6-mer frequency, TF over GST control) in the test with ELK4. In addition, the binding signal with ETV2 was 1.4 fold enrichment (6-mer frequency, TF over GST control); with ELF3 it was 1.24 fold enrichment (6-mer frequency, TF over GST control); with CRX, 1.19 fold enrichment (6-mer frequency, TF over GST control); with ETV1, 1.29 fold enrichment (6-mer frequency, TF over GST control).
CTCTCA: the binding signal in the test with FEV was 1.44 fold enrichment (6-mer frequency, TF over GST control); with ETV5, 1.35 fold enrichment (6-mer frequency, TF over GST control); with HSF1, 1.2 fold enrichment (6-mer frequency, TF over GST control); with SPIC, 1.21 fold enrichment (6-mer frequency, TF over GST control); with ELF4, 1.42 fold enrichment (6-mer frequency, TF over GST control); in the test with ELK4 it was 1.45 fold enrichment (6-mer frequency, TF over GST control). For the same sequence, the binding signal in the test with ETV2 was 1.33 fold enrichment (6-mer frequency, TF over GST control); with ELF3, 1.47 fold enrichment (6-mer frequency, TF over GST control); in the test with CRX it was 1.24 fold enrichment (6-mer frequency, TF over GST control); with ETV1, 1.51 fold enrichment (6-mer frequency, TF over GST control).
For TAATTG, the binding signal with FEV was 1.32 fold enrichment (6-mer frequency, TF over GST control); with ETV5, 1.4 fold enrichment (6-mer frequency, TF over GST control); with HSF1 it was 1.42 fold enrichment (6-mer frequency, TF over GST control); with SPIC it was 1.31 fold enrichment (6-mer frequency, TF over GST control); with ELF4 it was 1.36 fold enrichment (6-mer frequency, TF over GST control); in the test with ELK4, 1.35 fold enrichment (6-mer frequency, TF over GST control). In addition, the binding signal with ETV2 is 1.44 fold enrichment (6-mer frequency, TF over GST control); with ELF3, 1.49 fold enrichment (6-mer frequency, TF over GST control); with CRX it was 1.82 fold enrichment (6-mer frequency, TF over GST control); with ETV1 it was 1.35 fold enrichment (6-mer frequency, TF over GST control).
For TATTCC, the binding signal with FEV was 1.61 fold enrichment (6-mer frequency, TF over GST control); with ETV5, 1.72 fold enrichment (6-mer frequency, TF over GST control); in the test with HSF1, 2.11 fold enrichment (6-mer frequency, TF over GST control); with SPIC, 1.74 fold enrichment (6-mer frequency, TF over GST control); in the test with ELF4, 1.62 fold enrichment (6-mer frequency, TF over GST control); in the test with ELK4 it was 1.44 fold enrichment (6-mer frequency, TF over GST control). Also, the binding signal in the test with ETV2 was 1.68 fold enrichment (6-mer frequency, TF over GST control); in the test with ELF3, 1.5 fold enrichment (6-mer frequency, TF over GST control); in the test with CRX, 1.77 fold enrichment (6-mer frequency, TF over GST control); with ETV1, 1.52 fold enrichment (6-mer frequency, TF over GST control).
Take AATCTA: the binding signal in the test with FEV was 1.15 fold enrichment (6-mer frequency, TF over GST control); in the test with ETV5 it was 1.12 fold enrichment (6-mer frequency, TF over GST control); in the test with HSF1 it was 1.87 fold enrichment (6-mer frequency, TF over GST control); with SPIC, 1.1 fold enrichment (6-mer frequency, TF over GST control); with ELF4, 1.14 fold enrichment (6-mer frequency, TF over GST control); in the test with ELK4, 1.07 fold enrichment (6-mer frequency, TF over GST control). In addition, the binding signal was 1.09 fold enrichment (6-mer frequency, TF over GST control) with ETV2; 1.04 fold enrichment (6-mer frequency, TF over GST control) with ELF3; 1.92 fold enrichment (6-mer frequency, TF over GST control) with CRX; 1.21 fold enrichment (6-mer frequency, TF over GST control) with ETV1.
Take GAATTT: the binding signal in the test with FEV was 1.19 fold enrichment (6-mer frequency, TF over GST control); in the test with ETV5 it was 1.26 fold enrichment (6-mer frequency, TF over GST control); with HSF1, 1.7 fold enrichment (6-mer frequency, TF over GST control); with SPIC, 1.39 fold enrichment (6-mer frequency, TF over GST control); with ELF4 it was 1.25 fold enrichment (6-mer frequency, TF over GST control); with ELK4, 1.31 fold enrichment (6-mer frequency, TF over GST control). Also, the binding signal with ETV2 is 1.14 fold enrichment (6-mer frequency, TF over GST control); with ELF3 it was 1.13 fold enrichment (6-mer frequency, TF over GST control); with CRX it was 1.39 fold enrichment (6-mer frequency, TF over GST control); in the test with ETV1 it was 1.24 fold enrichment (6-mer frequency, TF over GST control).
